A short description of the assay: basal RPMI8226 mitochondrial membrane potential changes, profiling panel, cell-based, JC-1 fluorescence, 24 h, 100 nL compound (AID 1169). Further: test concentration not given here. The settings on record: RPMI8226 myeloma, JC-1 mitochondrial potential fluorescence, higher = more signal.
Molecule `COc1ccc(C#Cc2ccc3c(c2)[C@]2(C(=O)N3)[C@H](C(=O)N3CCN(c4ncccn4)CC3)[C@H]3C(=O)O[C@H](c4ccccc4)[C@H](c4ccccc4)N3[C@@H]2c2ccc(O)cc2)cc1` returned a z-score of -0.899. Under `CCCC[C@H]1C[C@@H]1[C@@H]1N(P(=O)(c2ccccc2)c2ccccc2)[C@](CO)(c2ccccc2)CC12CC2` stands -0.868; under `O=C(N1CCCCC1)[C@]1(CCS(=O)(=O)c2ccccc2)N=C(c2ccc(OCCCO)cc2)O[C@@H]1c1ccccc1`, -1.1. Under `OCCCc1cc[n+](Cc2cccc(OC(F)(F)F)c2)cc1` stands -0.0293.

Molecule `COc1ccc([Si](C)(C)[C@H]2[C@H](CC(=O)N3CCC[C@H]3CO)O[C@@]3(C(=O)N(Cc4cccc(N5CCC5=O)c4)c4ccccc43)[C@@H]2C)cc1` came in with a z-score of -1.14.

Consider `CCCNC(=O)[C@@]1(c2ccc([N+](=O)[O-])cc2)CC(=O)N(CC23CC4CC(CC(C4)C2)C3)[C@@H]1c1ccc(CO)cc1I`, for which the z-score is -0.872. `CCCNC(=O)[C@@]1(C)c2ccccc2C(=O)N(Cc2cc(F)cc(C(F)(F)F)c2)[C@H]1c1ccc(CO)cc1`: the z-score turned out to be 0.795.

`C=C[C@H](C)[C@H](OC(=O)Nc1ccc(OC)cc1)c1ccc(O)c2ccccc12` registered a z-score of -1.03. As for `O=c1cccc(-c2ccccc2)o1`, the figure is 0.826; as for `CC1CC/C=C\[C@H]2OC34C=CCN(Cn5nnc6ccccc65)C(=O)[C@H]3N(CCCO)C(=O)[C@@H]4C2C(=O)O1` (stereo partly specified), 0.0216; as for `COc1ccc(C#Cc2ccc3c(c2)[C@]2(C(=O)N3)[C@H](c3ccc(OCCO)cc3)N3[C@H](c4ccccc4)[C@H](c4ccccc4)OC(=O)[C@H]3[C@@H]2C(=O)Nc2nc3ccccc3s2)cc1`, -1.3.
